# Laboratory results as given in PubChem BioAssay (Tox21).
# Results filed as inconclusive are left out. Activity calls are given as the source filed them. Calls follow the shape of the dose curve; as a rule, active = well fitted inhibition curve with a large enough effect in the signal ratio in the repeat runs (not every such curve was filed as active); inconclusive = weak or mixed curves, or effect the other way; inactive = no such curve, though single readings can be large or run the other way; the % refers to the signal ratio.
# Biological target: Peroxisome proliferator-activated receptor delta (Homo sapiens) (UniProt Q03181)
# Test: qHTS assay to identify small molecule antagonists of the peroxisome proliferator-activated receptor delta (PPARd) signaling pathway (AID 743215);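 also: cells stimulated with agonist L165041 at 300 nM final during compound exposure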
# Details: HEK293H PPARd-UAS-bla, beta-lactamase FRET ratio, antagonist, 17 h; series mostly up to 62 µM; ratio activity, negative = inhibition: at the top concentration
# From the text: U.S. Tox21 Program National Center for Advancing Translational Sciences [NCATS] NIH Chemical Genomics Center [NCGC] U.S. Environmental Protection Agency [EPA] National Institutes of Environmental Health Sciences [NIEHS] National Toxicology Program [NTP] U.S. Food and Drug Administration [FDA] Tox21 Assay Overview: The peroxisome proliferator-activated receptors (PPARs) are lipid-activated transcription factors of the nuclear receptor superfamily with three distinct subtypes namely PPAR alpha, PPAR delta (PPARd) and PPAR gamma. All these subtypes heterodimerizes with Retinoid X receptor (RXR) and have different physiological functions. […] To identify the compounds that inhibit PPAR-delta signaling, GeneBLAzer PPAR delta UAS-bla HEK293H cell line (Invitrogen, Carlsbad, CA, USA) containing a beta-lactamase reporter gene under the control of an Upstream Activator Sequence (UAS) was used to screen the Tox21 compound library.
# Tox21 Assay Protocol Summary: PPARd-bla cells were dispensed at 3000 cells/5uL/well in 1536-well black wall/clear bottom plates using a Multidrop Combi (Thermo Fisher Scientific, Waltham, MA) dispenser. After the assay plates were incubated at 37 C and 5% CO2 for 5 h, 23 nL of compounds dissolved in DMSO, positive controls or DMSO only was transferred to the assay plate by a Pintool station (Kalypsys, San Diego, CA), followed by addition of 1ul L165041 (300 nM, final concentration in the wells). The assay plates were incubated at 37 C for 17 h, and then 1 uL of LiveBLAzerTM B/G FRET substrate was added using a Bioraptr Flying Reagent Dispenser (FRD) workstation (Beckman Coulter, Indianapolis, IN, USA). The assay plates were incubated at room temperature for 2 h and fluorescence intensity was measured by an Envision plate reader (PerkinElmer, Shelton, CT).
# % is scaled to controls: 0 for no effect and ±100 for the full control effect.
# Chain of Peroxisome proliferator-activated receptor delta (Homo sapiens) (Q03181 whole entry, looked up): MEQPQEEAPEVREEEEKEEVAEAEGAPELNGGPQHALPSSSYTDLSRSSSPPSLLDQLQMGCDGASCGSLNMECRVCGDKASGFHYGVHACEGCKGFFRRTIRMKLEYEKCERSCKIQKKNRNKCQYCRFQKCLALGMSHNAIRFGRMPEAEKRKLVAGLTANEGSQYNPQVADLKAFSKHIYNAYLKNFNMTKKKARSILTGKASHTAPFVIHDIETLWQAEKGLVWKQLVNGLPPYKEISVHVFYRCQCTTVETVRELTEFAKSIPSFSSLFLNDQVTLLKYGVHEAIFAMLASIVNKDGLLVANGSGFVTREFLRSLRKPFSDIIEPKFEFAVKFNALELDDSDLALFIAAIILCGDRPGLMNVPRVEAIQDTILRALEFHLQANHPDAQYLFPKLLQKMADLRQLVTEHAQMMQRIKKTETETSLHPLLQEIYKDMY
row,SMILES,"ratio activity, negative = inhibition"
1,CCN(CC)C(=O)C1CN2CCc3cc(OC)c(OC)cc3C2CC1OC(C)=O (stereo not given),-0.599% (inactive)
2,CC(C)COC(=O)CCCCC(=O)OCC(C)C,-1.06% (inactive)
3,O=C(O)C(=O)Nc1cccc(-c2nn[nH]n2)c1,5.08% (inactive)
4,O=C(Oc1ccccc1C(=O)O)c1ccccc1O,-0.835% (inactive)
5,CCNC(=O)NCCCOc1cccc(CN2CCCCC2)c1,-2.87% (inactive)
6,CC(=O)OC(C)(C)Cc1ccccc1,10.9% (inactive)
7,CCCCCCCCOC(C)=O,4.09% (inactive)
8,Cc1ccccc1C,3.02% [at 80.4 µM] (inactive)
9,O=CN1CCOCC1,-4.2% (inactive)
10,O=S(=O)(O)CCO,-0.988% [at 80.4 µM] (inactive)
11,CCCCC[Si](OCC)(OCC)OCC,1.9% (inactive)
12,O=C1c2ccccc2-c2ccccc21,-6.1% [at 80.4 µM] (inactive)
13,CCNC(=O)/C=C/c1cccc(Br)c1,1.93% (inactive)
14,CCN(CCC#N)c1ccccc1,21.2% (inactive)
15,CC(=O)OCC(=O)[C@@]1(O)[C@H](OC(C)=O)C[C@H]2[C@@H]3CCC4=CC(=O)C=C[C@]4(C)[C@@]3(F)[C@@H](O)C[C@@]21C,3.19% (inactive)
16,O=S(=O)(O)SSS(=O)(=O)O,13.1% (inactive)
17,Nc1ccc(/C=C/c2ccc(N)cc2S(=O)(=O)O)c(S(=O)(=O)O)c1,-1.73% [at 0.575 µM] (inactive)
18,C=CC(C)(O)CC/C=C(\C)CC (stereo not given),3.61% (inactive)
19,CCCCCCCCCCCCCCCCI,0.204% [at 28.9 µM] (inactive)
20,CCCCOC(=O)C(=O)OCCCC,8.38% (inactive)

row,SMILES,"ratio activity, negative = inhibition"
1,Cc1cccc(Nc2ccncc2S(=O)(=O)NC(=O)NC(C)C)c1,3.43% (inactive)
2,C1CCN2C[C@@H]3C[C@@H](CN4CCCC[C@@H]34)[C@H]2C1,6.55% (inactive)
3,CCc1nccnc1C,7.38% (inactive)
4,O=[Si]=O,6.03% (inactive)
5,C[C@H]1O[C@H](O[C@H]2[C@H](O)[C@@H](O)[C@@H](O[C@H]3[C@H](O)[C@@H](O)[C@H](O)O[C@@H]3CO)O[C@@H]2CO)[C@H](O)[C@@H](O)[C@@H]1N[C@H]1C=C(CO)[C@@H](O)[C@H](O)[C@H]1O,6.14% (inactive)
6,C=CCOC(=O)c1ccc(C(=O)OCC=C)c(C(=O)OCC=C)c1,21.5% (inactive)
7,O=S(=O)(O)c1cc(O)ccc1O,7.98% (inactive)
8,C=C(C)C(=O)OC1CC(C)CC(C)(C)C1 (stereo not given),-1.52% (inactive)
9,CN(C)CCCNCCC#N,-5.37% (inactive)
10,CC1=NN(c2ccc(S(=O)(=O)O)cc2)C(=O)C1N=Nc1ccccc1 (stereo not given),-3.32% (inactive)
11,COc1cc(C=O)ccc1OC(=O)C(C)C,5.12% (inactive)
12,CC(Cl)COP(=O)(OCC(C)Cl)OCC(C)Cl (stereo not given),7.93% (inactive)
13,O=C(O)CCNC(=O)c1ccccc1,0.292% (inactive)
14,O=C1OC(=O)c2ccccc21,7.39% (inactive)
15,Cc1cccc(C(=O)O)c1[N+](=O)[O-],6.01% (inactive)
16,CCCCCCCCC(=O)OCC,19.1% (inactive)
17,CCCCC(=O)N(C)C,0.351% (inactive)
18,NC(=O)C1(N2CCCCC2)CCN(CCCC(=O)c2ccc(F)cc2)CC1,-4.12% (inactive)
19,CCOC(=O)C(C)(C)C,-0.102% [at 80.4 µM] (inactive)
20,COc1cccc2sc(N)nc12,5.2% [at 80.4 µM] (inactive)
